Compound activity (PubChem)
Most compounds without a hit are left out; they make up all but 6.5% or so of the library.
LASV entry inh = inhibitors of Lassa virus binding or cell entry; Lassa virus pseudotype entry inhibition, cell reporter; Potency, µM (series often up to 37.9 µM), for the others: top-dose activity change, negative = inhibition, hits mostly inhibitors; 300,000 compounds, 1.2% hits; calls by dose curve; tested in HEK293 cells; further: potency means the concentration at half of the fitted maximal effect; nearly all actives have a fitted effect of over 50% in size
VACV mCherry inh = inhibitors of vaccinia virus infection (mCherry reporter signal); AID 720579; 310,000 compounds, 0.63% hits; Vaccinia virus mCherry reporter infection, fluorescence; Potency, µM (highest dose often 36.5 µM), for inactives: at the top dose activity change, negative = inhibition, usual class: inhibitors; calls by dose curve; tested in A549 cells; further: potency means the concentration at half of the fitted maximal effect; nearly all actives have a fitted effect of over 35% in size
Marburg entry inh = Marburg virus entry inhibition. Potency, µM (top dose mostly 37.8 µM), without a hit: at the highest dose activity change, negative = inhibition, most hits filed as inhibitors. AID 540276. Marburg virus pseudotyped entry inhibition, cell reporter. 300,000 compounds, 1.8% hits; calls by dose curve; tested in HEK293 cells; further: potency means the concentration at half of the fitted maximal effect
HCMV inh = inhibitors of human cytomegalovirus; activity change, negative = inhibition, % at 57.5 µM; HFF cells, HCMV-luciferase reporter, 72 h; stronger effect = lower value; AID 1259415; 410,000 compounds, 4.5% hits; in the data active means activity change below about -60%; inconclusive means no clear call, values can overlap the other calls; inactive means above about -39%
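After 16 h attachment at 37C, HFF cells received test compound and HCMV-luciferase (1 PFU/cell); reporter luminescence read 72 h later, data normalized against buffer-only and known inhibitor Salinomycin.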
Vaccinia Venus = inhibitors of vaccinia virus (Venus reporter) | 330,000 compounds, 0.46% hits | Potency, µM (doses to about 36.5 µM), without a hit: top-dose activity change, negative = inhibition, actives largely listed as inhibitors | Vaccinia virus Venus reporter expression, fluorescence; calls by dose curve; tested in A549 cells; further: potency means the concentration at half of the fitted maximal effect; nearly all actives have a fitted effect of over 30% in size
FMDV inh = antivirals against foot and mouth disease virus; FMDV antiviral cell-based qHTS; Potency, µM (highest dose often 57.9 µM), inactives show at the highest dose activity change, negative = inhibition, hits mostly inhibitors; 410,000 compounds, 1.2% hits; AID 1159524; calls by dose curve; tested in HEK293T cells; further: read-out not given here; potency means the concentration at half of the fitted maximal effect; nearly all actives have a fitted effect of over 45% in size
An asterisk follows results filed as active; i = inactive; ? = inconclusive; . = not tested or not shown; ! = not confirmed by another sample; [ ] = remark or other dose. On the % scale 0 is the no-effect control and ±100 the full control effect.

SMILES	LASV entry inh	VACV mCherry inh	Marburg entry inh	HCMV inh	Vaccinia Venus	FMDV inh
COC(=O)/C=C1/S/C(=N/NC(=O)c2ccccc2C)NC1=O	18.7%	.	4.7%	-104.8*	.	-15.2%
Cc1ccc2c(c1)c1ncnc(N3CCN(c4ccccc4)CC3)c1n2C	?	.	0.4%	86.9	-8.9%	20µM*
Cc1c(C(=O)N/N=C/C(C)C)[nH]c2ccc([N+](=O)[O-])cc12	?	-19.9%	12.8%[46.1 µM]	-75.4*	-21.1%	-6.2%
CN(C)c1ccc(-c2cncnc2-n2ccnc2)cc1	.	.	.	.	.	-13.0%
Cc1ccc2c(C(=O)CNC3=NCCS3)c(C)[nH]c2c1	.	-12.5%	.	.	?	.
CCCC(C(=O)NC1CCCC1)N(C(=O)Cn1nnc(-c2ccc(C)o2)n1)c1ccccc1F (centres undefined)	-16.6%[46.1 µM]	-3.8%	?	-8.0	4.6%	6.0%
Cc1ccc(C)c(NC(=O)c2nnn(Cc3ccc(F)cc3Cl)c2N)c1	12.3%[46.1 µM]	-15.9%	-6.8%[46.1 µM]	16.4	-8.1%	0.0%
CCOc1ccc(C(=O)CCC(=O)N2CCN(c3ccccc3O)CC2)cc1	?	-1.3%	?	-20.9	-12.3%	35.5µM*
CCOC(=O)Cn1nnnc1C(CC)N(Cc1cccs1)Cc1cc2cc(C)ccc2[nH]c1=O (centres undefined)	?	.	15.8µM*	-4.8	26.4%	-18.7%
Cc1ccc(NC(=S)NNC(=O)c2c(Cl)c(C)nn2C)cc1	?	i	-18.2%	-72.6*	-10.6%	0.0%
O=c1[nH]c(=O)n(Cc2ccco2)c2c1C(C(F)(F)F)(C(F)(F)F)N=C(c1ccc(F)cc1)N2	?	.	?	43.2	.	4.47µM*
O=c1c2cccnc2[nH]c(=S)n1CCCN1CCN(c2ccc(F)cc2)CC1	5.8µM*	.	4.61µM*	-24.4	.	-18.5%
Cc1ccc2c(c1)C/C(=C/c1ccc(N(C)C)cc1)C2=O	.	11.0%	.	.	14.9%	.
C[C@@H]1COc2cc(Br)ccc2S(=O)(=O)N1	0.6%[46.1 µM]	.	.	.	.	.
CC(=O)CC(c1ccccc1)c1c(O)c2ccccc2oc1=O (centres undefined)	.	-14.4%	.	-13.9	-14.7%	-5.7%
FC(F)(F)C(F)(F)C(F)(F)c1nc2ccccc2[nH]1	.	15.6%	.	.	4.6%	.
O=C(N/N=C/c1c(O)ccc2ccccc12)c1[nH]ncc1Br	16.4µM*	2.51µM*	?	-98.6*	?	64.1%
CCOC(=O)c1c(NC(=O)COC(=O)c2nc(Cl)ccc2Cl)sc2c1CCC2	12.9%	-12.0%	-12.5%	-61.2*	-6.3%	-9.5%
CCn1cnc2c(Nc3cccc(Cl)c3)nc(C#N)nc21	.	.	.	60.2	.	3.4%
COc1ccc(N(C(=O)c2snc(C(N)=O)c2N)C(C(=O)NCc2ccccc2)c2ccc(F)cc2)c(OC)c1 (centres undefined)	8.91µM*	-22.4%	?	-80.4*	-20.3%	-0.4%
O=C(NNC(=O)c1cccnc1SCc1cccc([N+](=O)[O-])c1)c1ccccn1	?	3.98µM*	3.16µM*	-99.6*	?	-19.7%
Cc1ccc(CC(=O)Nc2nccs2)cc1	.	.	.	-66.8*	.	15.5%
O=C(Nc1ccc(N2CCCC2)c(S(=O)(=O)Nc2cccc(C(F)(F)F)c2)c1)c1cccs1	?	?	1.41µM*	?	?	35.1%
Oc1ccc(/C=N/Nc2ccnc3cc(Cl)ccc23)cc1O	.	?	.	-60.2*	-10.8%	-2.6%
O=C(Nc1cc2c(cc1Cl)-c1ccc([N+](=O)[O-])cc1C2=NO)C(F)(F)F	-0.2%	-9.1%	22.6%	.	8.0%	-3.2%
SMILES	LASV entry inh	VACV mCherry inh	Marburg entry inh	HCMV inh	Vaccinia Venus	FMDV inh
CCOC(=O)C1(Cc2ccc(Cl)cc2)CCN(C(C)Cc2ccc(O)c(OC)c2)CC1 (centres undefined)	.	.	.	-63.5*	.	?
CC(=O)Nc1ccc(S(=O)(=O)N(C)CC(=O)OCC(=O)NNC(=O)c2ccccc2F)cc1	-2.5%	-14.8%	-3.7%	10.6	-5.3%	4.47µM*
O=C(NCCc1ccccn1)C1CC12CCN(C(=O)c1c(F)cccc1Cl)CC2 (centres undefined)	.	0.9%	.	.	-4.5%	5.2%
CCC(CNc1cc(OC)cc2cccnc12)NC1CCCCC1 (centres undefined)	.	.	.	-23.3	.	-18.7%
Cc1ccc(C(=O)Nc2ccccc2-c2ccccc2)o1	12.5%	.	-4.9%	-67.1*	-23.0%	0.0%
Cc1ccc(N(C(=O)c2sc(C)nc2C)C(C(=O)NCc2ccco2)c2ccccc2)cc1 (centres undefined)	7.3µM*	i	?	?	-15.7%	.
COc1ccc(CNC(=O)Cn2c(SCC(=O)Nc3ccc(OC)cc3)nc3ccccc32)cc1	-14.7%[46.1 µM]	i	.	-18.2	-7.4%	-6.8%
COc1cccc(OCc2nc3ncc(Br)cc3[nH]2)c1	8.4%	-28.0%	?	22.0	-19.7%	41.7%
CCN(CC(=O)Nc1c(C(=O)OC)[nH]c2ccccc12)c1ccc2c(c1)OCO2	-9.1%	.	6.51µM*	1.5	.	-27.7%
OC(CN1C2=NCCN2c2ccccc21)c1ccccc1 (centres undefined)	-0.2%	-21.2%	0.6%	-8.6	-8.9%	-6.3%
COc1ccccc1CCNC(=O)C1CCN(c2nnc(C)c3c(C)n(-c4ccc(C)cc4)nc23)CC1	?	14.1µM*	.	-93.4*!	10µM*	-9.1%
CC1CCC/C=C/C(=O)c2c(O)cc(O)cc2CC(=O)O1 (centres undefined)	.	7.08µM*	.	-104.6*	?	31.6µM*
Cc1csc(SCC(=O)NCC2Cc3cc(-c4cncnc4)ccc3O2)n1 (centres undefined)	.	-2.1%	.	.	-16.7%	17.1%
Cc1ccc(N2CCN(C(=O)C(=O)c3cccc([N+](=O)[O-])c3)CC2)cc1	.	?	.	2.3	-9.6%	-3.3%
CC(C)Oc1ccc(C(=O)N2CCN(CCc3ccccn3)CC2)cc1	1.6%[46.1 µM]	-7.0%	5.5%[46.1 µM]	4.0	-1.7%	-2.4%
COc1ccc(C2CC(=O)c3cnc(N4CCN(Cc5ccccc5)CC4)nc3C2)cc1 (centres undefined)	?	-26.1%	?	-13.6	-22.1%	22.4µM*
CCc1ccc(N2NC(=O)/C(=C/C=C/c3ccco3)C2=O)cc1	-24.5%	-15.0%	-17.6%	5.5	0.7%	-2.5%
O=C(NC1CCCc2c1cnn2-c1ccc(F)cc1F)c1ccccn1 (centres undefined)	-12.4%[46.1 µM]	-29.0%	?	-39.4	-10.0%	-27.9%
CC(C)C[C@H]1CN(CCCC[C@H]2CNC(=O)C(=O)N2CCC2CCCCC2)C(=O)C(=O)N1CCC1CCCCC1	.	?	.	-108.2*	?	35.5µM*
COc1cc(=O)n2c(c1C(=O)NC(C)c1ccco1)CCN(C(=O)c1ccccc1SC)CC2 (centres undefined)	.	i	.	.	0.0%	23.1%
O=C(CCCN1C(=O)c2ccccc2C1=O)N1CC[C@@H](c2ccccc2)C1	.	.	0.3%	.	.	.
CCN1CCN(C(c2cccc(F)c2)c2c(O)cc(C)n(CCOC)c2=O)CC1 (centres undefined)	16.9%[46.1 µM]	-15.4%	.	-8.9	-8.6%	-8.6%
Cc1ccc(C)c(N(CC(=O)NC2CCCC2)C(=O)c2oc(C(C)(C)C)cc2C)c1	?	-9.3%	?	-67.5*	-14.7%	.
CCN(CC)C(=O)CSc1nc2c(sc(=S)n2-c2ccccc2)c(=O)n1-c1ccccc1OC	?	-11.7%	?	?	-10.8%	-8.5%
